# Sampled rows, rich in hits. Any-hit rate of the full collection: about 3.4%.
# GalR3 antag: antagonists of human GalR3 | O60755 | HEK293 GalR3-CNG cAMP membrane potential fluorescence; galR3 body fused to GalR1 C-terminus | inhibition, % at 3 µM | actives 0.44% (n = 360,000) | AID 651719;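 active = inhibition above the screen-wide average plus 3 SD, cut at about 13% in these data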;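 also: forskolin and galanin both at EC90 stimulate the cells; cAMP rise reported by CNG channel membrane potential dye signal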
# H9c2 protect: myocardial damage modulation in H9c2 cells | protection from H2O2 cell death, % at 20 µM | actives 0.63% (n = 360,000) | AID 588492 | H9c2 cardiomyocytes, H2O2 injury protection, ATPLite, 2 h;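 active = compounds giving at least 50% protection of heart cells from peroxide-induced death in the single-dose screen, raw or plate-pattern-corrected value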
# COUP-TFII inh: blocks human COUP-TFII nuclear receptor; actives 0.7% (n = 370,000); P24468; inhibition, % at 8.6 µM; HEK293T NGFI-A luciferase reporter, luminescence;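 active = inhibition above a per-plate cutoff, mean inhibition of test wells between control levels plus 3 SD, cut at about 38% in these data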;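 also: cells cotransfected with COUP-TFII expression vector driving the NGFI-A reporter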
# Target sequence (P24468 whole entry, looked up): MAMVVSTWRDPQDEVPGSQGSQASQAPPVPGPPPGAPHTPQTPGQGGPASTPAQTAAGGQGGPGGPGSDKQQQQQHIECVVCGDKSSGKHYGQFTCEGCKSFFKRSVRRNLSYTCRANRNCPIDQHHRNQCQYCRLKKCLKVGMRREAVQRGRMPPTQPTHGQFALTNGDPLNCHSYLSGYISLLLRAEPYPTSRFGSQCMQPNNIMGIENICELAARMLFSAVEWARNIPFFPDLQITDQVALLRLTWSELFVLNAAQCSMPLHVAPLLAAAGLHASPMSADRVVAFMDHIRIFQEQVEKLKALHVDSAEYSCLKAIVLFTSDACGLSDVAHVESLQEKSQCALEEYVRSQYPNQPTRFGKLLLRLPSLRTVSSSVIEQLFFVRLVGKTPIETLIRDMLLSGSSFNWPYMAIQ
# SMARCA2 activ: activators of SMARCA2 function; actives 1% (n = 370,000); MG213 cells, MMTV-luciferase reporter, dexamethasone, overnight; AID 652017; activation, % at 9.1 µM; in the data active = activation above about 7.8%
# GAA850 FXN act: frataxin GAA850 promoter activation; HEK293 lucGAA850 FXN promoter luciferase reporter, 24 h; percent of 10 µM SAHA response; activation, % at 6 µM; actives 0.56% (n = 360,000); AID 540364;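 active = activation above the average of all compounds screened plus 3 SD, cutoff fixed separately per campaign, cut at about 7.5% in these data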
# Gli-Sufu block: Gli-Sufu pathway antagonism. Sufu-KO-LIGHT fibroblasts, Gli luciferase reporter luminescence. AID 588413. inhibition, % at 5 µM. actives 0.74% (n = 340,000);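 active = inhibition above about 55%, limit read from the data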
# Gli-Sufu confirm: Gli-SUFU antagonism confirmation, single concentration. shares compounds with Gli-Sufu block. Sufu-KO-LIGHT cells, Gli luciferase reporter, luminescence. inhibition, % at 5 µM. actives 40% (n = 2,500);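 active = mean inhibition at 5 µM reaching about 45%, limit read from the data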
# SufuKO cytotox: cytotoxicity counter-screen for Gli-SUFU antagonists; shares compounds with Gli-Sufu block; Sufu-KO-LIGHT cells cytotoxicity, ATP luminescence; cytotoxicity, % at 5 µM; actives 32% (n = 2,500); AID 651994;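 active = mean cytotoxicity at 5 µM above about 25%, limit read from the data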;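 also: cells exposed to compound overnight for roughly 16 to 18 hours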
# Wnt3a cs: inhibits Wnt3a reporter, counter-screen for Gli-SUFU antagonists; inhibition, % at 6.25 µM; shares compounds with Gli-Sufu block; actives 20% (n = 2,500); Wnt-LIGHT cells, Wnt3a-driven luciferase reporter, luminescence; AID 651995;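 active = mean inhibition above about 25%, limit read from the data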
# Hits are given with their value; 0 = inactive; - = no result given.
SMILES,GalR3 antag,H9c2 protect,COUP-TFII inh,SMARCA2 activ,GAA850 FXN act,Gli-Sufu block,Gli-Sufu confirm,SufuKO cytotox,Wnt3a cs
O=C(Nc1ccc2nc(N3CCOCC3)sc2c1)c1ccccc1,0,0,0,0,0,0,-,-,-
Cn1ncc(Cl)c1C(=O)N1CCN(C23CC4CC(CC(C4)C2)C3)CC1,0,0,0,0,0,99,0,0,0
Cc1cc(C)nc(N/N=C2/CCCC/C2=C\c2ccccc2)n1,0,0,0,0,0,74,0,0,0
CCOC(=O)c1oc2ccccc2c1NC(=O)C1CCCCC1,-,0,-,-,0,97.1,0,0,0
Cc1ccc(C)c(Oc2cc(NC(=O)CCCn3nc(C)c([N+](=O)[O-])c3C)cc([N+](=O)[O-])c2)c1,0,0,0,0,0,0,0,0,0
CCOC(=O)C1(CCOc2ccccc2)CCN(Cc2cc(OC)c3c(c2)OCO3)CC1,0,0,0,0,0,0,0,0,0
Cc1cc(C)cc(-n2c(SCC(=O)NCc3ccco3)nc3ccccc3c2=O)c1,0,0,0,0,0,0,-,-,-
CN1CCN(/N=C/c2nc(-c3ccccc3)n3ccccc23)CC1,0,0,0,0,0,0,0,0,0
C=CCC[C@@H](Cc1ccc(F)cc1)C(=O)OC[C@@H](NC(=O)[C@@H](CC=C)CC(=O)N[C@H](CO)Cc1ccccc1)C(C)(C)C,0,0,0,0,0,0,-,-,-
COC(=O)[C@H](C(C)C)N1CCc2nnn(Cc3ccccc3)c2-c2cc(F)ccc2S1(=O)=O,-,-,0,0,-,-,-,-,-
CCOC(=O)c1c(-c2cccs2)csc1NC(=O)CC(C)C,0,0,0,0,0,0,-,-,-
COC(=O)c1sccc1NS(=O)(=O)c1ccccc1,0,0,0,0,0,0,-,-,-
COc1cccc(C(=O)Nc2ccc(C(=O)c3ccncc3)cc2)c1,0,0,0,0,0,0,-,-,-
O=c1c2ccccc2nc(/C=C/c2cccnc2)n1Cc1ccccc1,0,0,0,0,0,0,-,-,-
CCOC(=O)CSC1=NC(=O)/C(=C/c2ccc(OC)cc2)S1,-,0,-,-,0,0,-,-,-
CCOC(=O)Cc1ccc(Nc2nc3cc(-c4ccccc4C)sc3c(=O)n2C)cc1,0,0,0,0,0,-,-,-,-
COC(=O)[C@H]1C[C@H](OC(=O)Nc2cccs2)[C@@]2(O)CN(S(=O)(=O)c3ccc(C)cc3)CC2[C@H]1C(=O)OC (some centres undefined),0,0,0,0,0,-,-,-,-
Cc1cc(-c2ccc(F)cc2)nc2cc(C(N)=O)nn12,0,0,0,0,0,0,-,-,-
Cc1cc(C)n2c(SCCC(C)C)nnc2n1,0,0,0,0,0,62.5,0,0,0
Cc1ccc(NS(=O)(=O)c2ccc(-c3ccc(=O)[nH]n3)o2)cc1Cl,0,0,0,0,0,0,0,0,0
O=C(c1cccc(OCc2ccccc2)c1)N1CCOCC1,-,0,-,-,0,0,-,-,-
COC(/C(=N/O)c1ccc(Cl)cc1)c1ccccc1 (centres undefined),0,0,0,0,0,64,60,30,34
CCN(Cc1ccncc1)C(=O)c1cccc(S(=O)(=O)N2CCCCC2)c1,0,0,0,0,0,94.6,0,0,0
C/C(=N\NC(=O)c1ccccc1O)c1c(O)cc(C)oc1=O,0,0,0,0,0,58,0,0,0
O=C(CN1CCN(Cc2ccccc2Cl)C1=O)NCc1cccnc1,0,0,0,0,0,0,-,-,-
SMILES,GalR3 antag,H9c2 protect,COUP-TFII inh,SMARCA2 activ,GAA850 FXN act,Gli-Sufu block,Gli-Sufu confirm,SufuKO cytotox,Wnt3a cs
O=C1CCC2S/C(=C/Nc3ccc(C(F)(F)F)cc3)C(=O)N12 (centres undefined),0,0,0,0,0,57.5,60.1,0,105.9
Cc1cccc(OCCn2cc(/C=N/NC(=O)c3ccncc3)c3ccccc32)c1,0,0,0,0,0,96.2,0,28.7,0
Cn1c(C(=O)NC2CCCC2)cc2c(=O)n(C)c3ccccc3c21,0,0,0,0,0,99,0,0,0
Cc1cccc(C(=O)NCCN2CCOCC2)c1[N+](=O)[O-],0,0,0,0,0,0,-,-,-
CCOc1ccc(OCCOC(=O)CN2C(=O)NC3(CCCC3)C2=O)cc1,0,0,0,0,0,0,-,-,-
CCN(Cc1ccncc1)C(=O)C1CCN(S(=O)(=O)c2cccs2)CC1,0,0,0,0,0,98.9,0,0,0
O=C(Nc1cc([N+](=O)[O-])ccc1O)c1cccc(C(=O)Nc2cc([N+](=O)[O-])ccc2O)c1,0,0,0,0,0,0,-,-,-
COc1ccc(C(=O)C[n+]2cccc3cc(C)ccc32)cc1,0,0,0,0,0,0,-,-,-
COc1ccc(-c2cc(C)no2)cc1S(=O)(=O)NCC(C)c1ccccc1 (centres undefined),0,0,0,0,0,76,0,0,0
Cc1ccc(C)c(S(=O)(=O)N2CCN(C(=O)C3CCN(c4ncnc5sc(C)c(C)c45)CC3)CC2)c1,0,0,0,0,0,73,0,0,0
CC(C)(C)c1ccc(-c2nnc3n2N=C(c2ccc(Cl)cc2)CS3)cc1,-,-,0,0,-,-,-,-,-
O=C(CN1CCN(Cc2ccccc2)CC1)NNC(=O)c1ccccc1,0,0,0,0,0,0,-,-,-
Cc1ccc(CNC(=O)C23CN(Cc4ccccc4)CC2C(c2ccc([N+](=O)[O-])cc2)=NO3)o1 (centres undefined),0,0,0,0,0,98.3,0,0,0
Cc1nc2ccccc2c(=O)n1NC(=O)/C=C/c1ccc(Br)cc1,0,0,0,0,0,0,-,-,-
CC(NC(=O)c1cccc(S(=O)(=O)N2CCN(C)CC2)c1)C1CC2CCC1C2 (centres undefined),0,0,0,0,0,58,0,0,0
CN(C)C(=O)CCSc1nnc(-c2ccco2)o1,0,0,0,0,0,0,-,-,-
COc1ccc(NC(=O)COCC(=O)Nc2ccc(C)cc2)cc1,0,0,0,0,0,0,0,0,0
COc1cccc(CN(C)C(=O)c2cccc(S(=O)(=O)N3CCN(c4ccccc4)CC3)c2)c1,0,0,0,0,0,-,-,-,-

# Screening data: PubChem, several laboratories
